Measurements from the supplement of paper PMC11219838.
Unmarked numbers belong to inactive results.

What follows are compounds tested on Meloidogyne hapla J2 (assay: proportion of mobile M. hapla J2 relative to DMSO control (fraction of DMSO control); higher = more viable, less nematicidal, active = 0.7 or less). Settings: 60 µM; 5 days; temperature: 20 °C.
Outline: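 Compound was pinned to 60 µM final (0.6% v/v DMSO) into 96-well wells, each holding about 25 M. hapla J2 in distilled water. Plates were sealed and shaken for 5 days at 20 °C and 200 rpm, then given 2 µL 1 M NaOH per well. Microscopic mobility scores were normalised to the mean of the plate's own DMSO wells, eight per plate, with two biological replicates averaged.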
`Cc1ccc(-c2nc(-c3cccnc3)no2)c(C)c1` was tested, and the “proportion of mobile M. hapla J2” value was 1.1.
With `O=C(CSc1nnc(-c2ccccc2Cl)o1)NCc1ccco1` the “proportion of mobile M. hapla J2” value was 0.961.
For `Cc1nc(CSc2nnc(-c3ccccc3)o2)cs1`, the “proportion of mobile M. hapla J2” value was 0.282 (active).
With `CCc1ccc(OCc2nc(-c3cccc(OC)c3)no2)cc1` the “proportion of mobile M. hapla J2” value was 0.74.
In the case of `COc1ccc(Cl)cc1-c1nc(-c2ccc3c(c2)OCO3)no1`, the “proportion of mobile M. hapla J2” value is reported as 0.957.
In the case of `COc1ccc(-c2noc(-c3ccccc3C(=O)Nc3cccc(C)c3C)n2)cc1`, the “proportion of mobile M. hapla J2” value is reported as 0.912.
For `Cc1cccc(-c2nc(-c3ccc(Br)cc3)no2)c1`, the “proportion of mobile M. hapla J2” value was 1.01.
For `Cc1ccc(OCc2nc(-c3ccccc3)no2)cc1C`, the “proportion of mobile M. hapla J2” value was 1.1.
`COc1ccccc1-c1nc(-c2ccccc2)no1` was tested, and the “proportion of mobile M. hapla J2” value was 1.
With `Cc1ccc(OCc2nc(-c3ccc4c(c3)OCO4)no2)cc1C` the “proportion of mobile M. hapla J2” value was 1.04.
With `CCCC(=O)Nc1ccccc1-c1nc(-c2ccccn2)no1` the “proportion of mobile M. hapla J2” value was 0.965.
`Fc1ccc(-c2nc(-c3ccc(Cl)cc3)no2)cc1` was tested, and the “proportion of mobile M. hapla J2” value was 0.919.
`Clc1ccc(-c2noc(COc3ccccc3Cl)n2)cc1` was tested, and the “proportion of mobile M. hapla J2” value was 0.891.
`Cc1ccc(-c2noc(CSc3nc(C)cc(C)n3)n2)cc1` was tested, and the “proportion of mobile M. hapla J2” value was 0.974.
For `c1ccc(-c2noc(COc3ccc4c(c3)CCCC4)n2)cc1`, the “proportion of mobile M. hapla J2” value was 0.923.
In the case of `Cc1cc(OCc2nc(-c3ccncc3)no2)c(C)cc1Br`, the “proportion of mobile M. hapla J2” value is reported as 0.866.
`O=C(CSc1nnc(-c2ccccc2Cl)o1)NCc1ccccc1` was tested, and the “proportion of mobile M. hapla J2” value was 1.04.
In the case of `Clc1ccc(-c2noc(-c3ccncc3)n2)cc1`, the “proportion of mobile M. hapla J2” value is reported as 0.784.
`COc1ccc(-c2nnc(SCc3ccccc3)o2)cc1` was tested, and the “proportion of mobile M. hapla J2” value was 0.96.
For `CCSc1nnc(-c2ccc(Cl)cc2)o1`, the “proportion of mobile M. hapla J2” value was 0 (active).
With `N#Cc1ccccc1CSc1nnc(-c2ccncc2)o1` the “proportion of mobile M. hapla J2” value was 0.826.

These compounds were tested on Caenorhabditis elegans dauer (daf-2(e1370)) (assay: proportion of mobile C. elegans dauer larvae relative to DMSO control (fraction of DMSO control); higher = more viable, less nematicidal, active = 0.63 or less; extreme values may be limits of the assay). Settings: 60 µM; 5 days; temperature: 20 °C.
Outline: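 Compound was added by pinning to 60 µM final, giving 0.6% v/v DMSO, in 96-well plates containing about 20 C. elegans dauers per well in liquid NGM. These dauers came from synchronized larvae held on MYOB plates with E. coli OP50 for 48 h at 25 °C. Plates were sealed and shaken at 200 rpm at 20 °C for 5 days. Under a dissection microscope, the proportion of mobile worms was scored relative to DMSO wells, and two biological replicates were averaged.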
`O=C(CSc1nnc(-c2cccnc2)o1)c1ccc(Br)cc1` was tested, and the “proportion of mobile C. elegans dauer larvae” value was 1.
With `COc1ccc(-c2nnc(SCC(=O)Nc3ccc(C(C)C)cc3)o2)cc1` the “proportion of mobile C. elegans dauer larvae” value was 1.
In the case of `Cc1ccccc1OCc1nc(-c2cccs2)no1`, the “proportion of mobile C. elegans dauer larvae” value is reported as 1.
In the case of `Brc1ccc(-c2noc(COc3ccc4c(c3)OCO4)n2)cc1`, the “proportion of mobile C. elegans dauer larvae” value is reported as 1.
`Brc1ccc(-c2noc(-c3ccc4c(c3)OCO4)n2)cc1` was tested, and the “proportion of mobile C. elegans dauer larvae” value was 1.
In the case of `c1csc(-c2nnc(-c3cccs3)o2)c1`, the “proportion of mobile C. elegans dauer larvae” value is reported as 0.786.
For `Cc1ccc(-c2noc(-c3ccc(C)cc3)n2)cc1`, the “proportion of mobile C. elegans dauer larvae” value was 0.881.
`CC(C)Oc1ccc(-c2nc(-c3cccnc3)no2)cc1` was tested, and the “proportion of mobile C. elegans dauer larvae” value was 0 (active).
`O=C(CSc1nnc(-c2ccncc2)o1)Nc1ccccc1Cl` was tested, and the “proportion of mobile C. elegans dauer larvae” value was 1.
In the case of `O=C(CSc1nnc(-c2ccccc2Cl)o1)Nc1ccc(Br)cn1`, the “proportion of mobile C. elegans dauer larvae” value is reported as 1.
`COc1ccc(-c2noc(CSc3nc4cc(C)ccc4[nH]3)n2)cc1` was tested, and the “proportion of mobile C. elegans dauer larvae” value was 1.
With `Cc1cc(OCc2nc(-c3ccccn3)no2)ccc1Cl` the “proportion of mobile C. elegans dauer larvae” value was 1.
With `CCCCCSc1nnc(-c2ccc(Cl)cc2Cl)o1` the “proportion of mobile C. elegans dauer larvae” value was 1.
With `COc1ccc(NC(=O)c2ccccc2-c2nc(-c3ccccc3C)no2)cc1` the “proportion of mobile C. elegans dauer larvae” value was 1.
In the case of `CCN(C(=O)CSc1nnc(-c2ccncc2)o1)c1ccccc1`, the “proportion of mobile C. elegans dauer larvae” value is reported as 1.
For `CCc1ccc(OCc2nc(-c3ccccn3)no2)cc1`, the “proportion of mobile C. elegans dauer larvae” value was 1.
In the case of `c1ccc(COc2cccc(-c3nc(-c4ccccn4)no3)c2)cc1`, the “proportion of mobile C. elegans dauer larvae” value is reported as 1.
`CCCCc1ccc(-c2nc(-c3cccnc3)no2)cc1` was tested, and the “proportion of mobile C. elegans dauer larvae” value was 1.
With `Cc1ccc(-c2nc(-c3cccnc3)no2)c(C)c1` the “proportion of mobile C. elegans dauer larvae” value was 0.0769 (active).
In the case of `O=C(CSc1nnc(-c2ccccc2Cl)o1)NCc1ccco1`, the “proportion of mobile C. elegans dauer larvae” value is reported as 1.
For `Cc1nc(CSc2nnc(-c3ccccc3)o2)cs1`, the “proportion of mobile C. elegans dauer larvae” value was 1.
In the case of `CCc1ccc(OCc2nc(-c3cccc(OC)c3)no2)cc1`, the “proportion of mobile C. elegans dauer larvae” value is reported as 1.
With `COc1ccc(Cl)cc1-c1nc(-c2ccc3c(c2)OCO3)no1` the “proportion of mobile C. elegans dauer larvae” value was 1.
With `COc1ccc(-c2noc(-c3ccccc3C(=O)Nc3cccc(C)c3C)n2)cc1` the “proportion of mobile C. elegans dauer larvae” value was 1.
In the case of `Cc1cccc(-c2nc(-c3ccc(Br)cc3)no2)c1`, the “proportion of mobile C. elegans dauer larvae” value is reported as 1.
With `Cc1ccc(OCc2nc(-c3ccccc3)no2)cc1C` the “proportion of mobile C. elegans dauer larvae” value was 1.
For `COc1ccccc1-c1nc(-c2ccccc2)no1`, the “proportion of mobile C. elegans dauer larvae” value was 1.
`Cc1ccc(OCc2nc(-c3ccc4c(c3)OCO4)no2)cc1C` was tested, and the “proportion of mobile C. elegans dauer larvae” value was 1.
With `CCCC(=O)Nc1ccccc1-c1nc(-c2ccccn2)no1` the “proportion of mobile C. elegans dauer larvae” value was 1.
For `Fc1ccc(-c2nc(-c3ccc(Cl)cc3)no2)cc1`, the “proportion of mobile C. elegans dauer larvae” value was 1.
With `Clc1ccc(-c2noc(COc3ccccc3Cl)n2)cc1` the “proportion of mobile C. elegans dauer larvae” value was 1.
With `Cc1ccc(-c2noc(CSc3nc(C)cc(C)n3)n2)cc1` the “proportion of mobile C. elegans dauer larvae” value was 1.
In the case of `c1ccc(-c2noc(COc3ccc4c(c3)CCCC4)n2)cc1`, the “proportion of mobile C. elegans dauer larvae” value is reported as 1.
In the case of `Cc1cc(OCc2nc(-c3ccncc3)no2)c(C)cc1Br`, the “proportion of mobile C. elegans dauer larvae” value is reported as 1.
With `O=C(CSc1nnc(-c2ccccc2Cl)o1)NCc1ccccc1` the “proportion of mobile C. elegans dauer larvae” value was 1.
`Clc1ccc(-c2noc(-c3ccncc3)n2)cc1` was tested, and the “proportion of mobile C. elegans dauer larvae” value was 1.
For `COc1ccc(-c2nnc(SCc3ccccc3)o2)cc1`, the “proportion of mobile C. elegans dauer larvae” value was 1.
For `CCSc1nnc(-c2ccc(Cl)cc2)o1`, the “proportion of mobile C. elegans dauer larvae” value was 0 (active).
In the case of `N#Cc1ccccc1CSc1nnc(-c2ccncc2)o1`, the “proportion of mobile C. elegans dauer larvae” value is reported as 1.
